Test [1] is described as follows: Counterscreen for APE1 Inhibitors: Fluorescent Dye Displacement Validation Assay (AID 1707). The method, boiled down: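 Thiazole Orange (250 nM) bound to 50 nM TAMRA-labelled dsDNA with tetrahydrofuran abasic site; displacement by DNA-binding compounds lowers fluorescence. Buffer 50 mM Tris-HCl pH 7.5, 50 mM NaCl, 2 mM MgCl2, 0.01% Tween-20; endpoint read at 480/540 nm.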
A general note: Counterscreens check selectivity or assay interference.

In test [2] the target is Endonuclease 4 (Escherichia coli (strain K12)) (UniProt P0A6C1). The test is described as follows: Counterscreen for APE1 Inhibitors: qHTS Validation Assay for Inhibitors of Endonuclease IV (AID 1708). The method, boiled down:
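2 nM enzyme was preincubated with compounds for 15 min at room temperature in 50 mM Tris-HCl pH 7.5, 50 mM NaCl, 2 mM MgCl2, 1 mM DTT, 0.01% Tween-20. 50 nM THF-abasic TAMRA/BHQ-2 duplex substrate started the reaction.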

Test [3] is described as follows: qHTS for differential inhibitors of proliferation of Plasmodium falciparum line GB4 (AID 1816).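 Note: parasite growth measured after 72 h incubation.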 Note: potency is the fitted concentration of half-maximal effect. To be noted: Potency: Plasmodium falciparum GB4 proliferation inhibition. A general note: Quantitative high-throughput screening tests each substance at several concentrations.
Test [4] is described as follows: qHTS for differential inhibitors of proliferation of Plasmodium falciparum line D10 (AID 1877).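 Note: parasites grown with compound for 72 h before DNA staining.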 Note: potency is the fitted concentration of half-maximal effect.
Test [5] in a line: qHTS for differential inhibitors of proliferation of Plasmodium falciparum line W2 (AID 1883).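 Note: parasites grown with compound for 72 h before lysis and staining.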 Note: potency is the fitted concentration of half-maximal effect. To be noted: Potency: Plasmodium falciparum W2 proliferation inhibition.
Test [6] is described as follows: qHTS for differential inhibitors of proliferation of Plasmodium falciparum line 3D7 (AID 1876).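 Note: parasite growth measured after three days of culture.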
Test [7] is described as follows: qHTS for differential inhibitors of proliferation of Plasmodium falciparum line HB3 (AID 1886).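 Note: parasites grown with compound for 72 h before SYBR Green readout.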 To be noted: Potency: Plasmodium falciparum HB3 proliferation inhibition.
Test [8] can be described thus: qHTS for differential inhibitors of proliferation of Plasmodium falciparum line 7G8 (AID 1815).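 Note: parasite growth measured after three days of incubation.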 Note: potency is the fitted concentration of half-maximal effect.
Test [9] can be described thus: qHTS Assay for Identification of Small Molecule Inducers of Hypoxia Response (AID 2120; active = well fitted curve in the direction sought with a large enough effect in the signal ratio, with a control signal flat, not every such curve was filed as active; the % refers to the signal ratio). In short, it runs like this: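 HRE-beta-lactamase reporter in CellSensor HRE-bla ME-180 cells, 2500 cells/well in Opti-MEM with 0.5% dialyzed FBS; compounds tested as titration series, 17 h at 37 degrees C. CCF4 substrate 2.5 h at room temperature; AC50 from 460/530 nm ratio.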

Test [10] can be described thus: qHTS Assay for Modulators of Human Peripheral Myelin Protein 22 (PMP22) Expression/Activity (AID 1967; active = well fitted curve in the direction sought with a large enough effect in the signal ratio; the % refers to the signal ratio). The method, boiled down: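 Luminescence ratio of Pmp22 promoter-driven green luciferase to EF-alpha-driven red luciferase, in engineered mouse MSC80 Schwann cells, served as read-out. Compounds were incubated 24h; untreated cells defined 0% Activity; curves were classified by r2, magnitude and activity.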

Results filed as inconclusive are left out. The source made the active and inactive calls. Unless noted, calls come from the whole dose curve; as a rule, active = well fitted curve in the direction sought with a large enough effect; inconclusive = small, poorly fitted or top-dose-only effect, or another doubt; inactive = no such curve, though single readings can be large; an effect the other way counts as inactive or inconclusive.

From PubChem BioAssay (NCATS) come the findings set out here.

For `O=c1[nH]c2ccccc2n1CCCN1CCC(n2c(=O)[nH]c3cc(Cl)ccc32)CC1`, the Potency result in test [1] is “inactive”. The compound was called inactive in test [2]. Besides, the Potency in [3] is 12.6 µM (active); in test [4], 14.1 µM (active); in test [5] it was 4.47 µM (active).
For `CCC1(C2=NCCN2)Cc2ccccc2O1` (configuration not stated), the Potency result in [1], in [6], in test [4] and in [7] was “inactive” each time. The compound was called inactive in test [2]. The Potency in [3] is 12.6 µM (active); in test [5], 3.98 µM (active).
Take `NCC(CC(=O)O)c1ccc(Cl)cc1` (configuration not stated): the Potency entry in test [1], in [8], in [3], in test [6], in [4] and in test [5] was “inactive” throughout. In addition, the Potency entry in test [7] is “inactive”. Further, the outcome in [2] was inactive.
Consider `NN=C(N)N`, for which the Potency entry in test [1], in test [8], in test [3], in test [6], in test [4] and in [5] was “inactive” throughout. In test [7], the Potency result is “inactive”. In [2], the result was inactive.
Regarding `c1ccc2c(c1)OCC(C1=NCCN1)O2` (configuration not stated), the Potency entry in [1] and in test [4] was “inactive” throughout. Further, the compound was called inactive in test [2]. Also, the Potency was 8.91 µM (active) in [8] and 12.6 µM (active) in [5].
As for `Cc1cccc(C)c1NC1=NCCCS1`, the Potency entry in [1], in test [6], in test [4] and in [7] was “inactive” in each case. Also, the compound was classed as inactive in [2]. Besides, the Potency in [8] is 7.94 µM (active); in [3], 14.1 µM (active); in [5] it was 5.01 µM (active).
As to `CCCC(C)(COC(N)=O)COC(=O)NC(C)C` (configuration not stated), the Potency entry in test [1], in test [8], in [3], in test [6], in test [4] and in test [5] was “inactive” throughout. In addition, the Potency entry in [7] was “inactive”. Besides, the result in [2] and in test [9] was inactive.
For the compound `CNCC(O)c1ccc(O)cc1` (configuration not stated), the Potency entry in [1], in test [8], in [3], in test [6], in test [4] and in test [5] was “inactive” throughout. Further, in [7], the Potency result was “inactive”. Besides, the outcome in test [2] and in [9] was inactive.
With `N#CC(C#N)=Cc1ccc(O)c(O)c1`, the Potency result in [1] is “inactive”. Moreover, in [2], the outcome was inactive. In addition, the Potency in test [3] was 14.1 µM (active); in test [5], 12.6 µM (active).
In the case of `c1ccc(C2CC2)c(OCC2=NCCN2)c1`, the Potency entry in test [1], in [6], in test [4] and in test [7] was “inactive” throughout. Also, the result in [2] was inactive. The figures for the Potency in test [3] and in [5] were 12.6 µM (active) and 8.91 µM (active), respectively.
Turning to `Clc1cccc(N2CCNCC2)c1`, the Potency entry in test [1], in test [6], in test [4] and in test [7] was “inactive” throughout. The outcome in test [2] was inactive. In addition, the Potency in test [3] is 12.6 µM (active); in test [5], 6.31 µM (active).
With `Nc1ccncc1`, the Potency result in test [1], in test [8], in test [3], in [6], in test [4] and in test [5] was “inactive” in each case. Also, the Potency result in test [7] is “inactive”. In addition, the outcome in [2] was inactive.
Consider `Cc1ccc(S(=O)(=O)N[C@@H](CCCCN)C(=O)CCl)cc1`, for which the Potency entry in [1], in test [8], in test [3], in [4] and in test [7] was “inactive” each time. The outcome in [2] was inactive.
Consider `CCn1cc(C(=O)O)c(=O)c2ccc(C)nc21`, for which the Potency entry in test [1] is “inactive”. In addition, the call in test [2] and in [10] was inactive.
For the compound `CCCN1CCC[C@@H]2Cc3nc(N)ncc3C[C@H]21`, the Potency entry in [1], in [8], in test [3], in test [6], in test [4] and in test [5] was “inactive” each time. Also, the Potency result in test [7] is “inactive”. For the same compound, in [2], the compound was classed as inactive.
Regarding `NCC(O)c1ccc(O)cc1` (configuration not stated), the Potency entry in [1], in test [8], in [3], in test [6], in test [4] and in [5] was “inactive” throughout. Moreover, in test [7], the Potency result is “inactive”. For the same compound, the outcome in test [2] and in test [9] was inactive.
For the compound `COc1ccccc1N1CCNCC1`, the Potency result in [1], in test [8], in test [6] and in test [7] was “inactive” throughout. The call in [2] and in test [10] was inactive.
